These sequences were tested against GDF3 (assay: pooled miR-30 sensor sort-seq; sequence = guide strand). Conditions: shRNA.
For ATTGTCATTATTGTCCTGGTAG, the sensor-assay potency score (higher = more potent) was 0.032.
TTACGTAGCATAAGTCTCGGGA showed a sensor-assay potency score (higher = more potent) of 0.238.
Work on TTTACGTAGCATAAGTCTCGGG yielded a sensor-assay potency score (higher = more potent) of -0.227.
TTCTTGAAATTGGACTGCCTGG showed a sensor-assay potency score (higher = more potent) of -1.06.
Work on TAGAATGACATTGTCATTATTG yielded a sensor-assay potency score (higher = more potent) of -1.56.
Work on TGAAGTGAACAGCACCTTGTGG yielded a sensor-assay potency score (higher = more potent) of -0.321.
TTCTTTGACCAGTATCTCCAGG gave a sensor-assay potency score (higher = more potent) of -0.0651.
Work on TTTATTAAAAGATTTACCCTAA yielded a sensor-assay potency score (higher = more potent) of 0.196.
In the case of ATCCTTAGCTACATCCAGCAGG, the sensor-assay potency score (higher = more potent) is reported as -0.935.
With TAATGTCGTAGAATGACATTGT the sensor-assay potency score (higher = more potent) was 0.288.
In the case of TTTACCCTAAGAACACTCCTTC, the sensor-assay potency score (higher = more potent) is reported as 0.541.
In the case of TAACAGGAAGCTGAAAGCCAAA, the sensor-assay potency score (higher = more potent) is reported as -1.72.

Each sequence was assayed against GEMIN6 in the same assay as above. Conditions: shRNA.
For TTCAATAAGATCCTGAACACGC, the sensor-assay potency score (higher = more potent) was 0.147.
With TATACTCATTCTTCTCACTGGC the sensor-assay potency score (higher = more potent) was 0.16.
Work on TTAGGCTGTTCTTTCTCTCTTC yielded a sensor-assay potency score (higher = more potent) of -0.165.
ATTCCGGTCACAGACATGCTGC was tested, and the sensor-assay potency score (higher = more potent) was -1.04.
With ATAATCTCATTAGAGCTGCTGC the sensor-assay potency score (higher = more potent) was -0.457.
TTGTAAATGTAATCTTGCCATT gave a sensor-assay potency score (higher = more potent) of -1.2.

Source: the OligoGym collection
Also: reference of the scale not given here.
